This note sets out measurements from PubChem BioAssay AID504336 (NMMLSC, 2011).

Each structure is given as a SMILES string. Calls of active or inactive are those of the source.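 Rule for the calls: active = compounds whose GFP signal falls below 65% of the DMSO control level; inconclusive = fewer than 70 yeast cells counted in the well; inactive = the rest.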

This assay can be described thus: TOR branch reporter RPL19A-GFP response – cell-based, S. cerevisiae, third cherry pick, flow cytometry, confirmation (AID 504336).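 Note: median GFP fluorescence of all gated yeast cells by flow cytometry; ratio of well median fluorescence to plate mean of DMSO wells with DMSO = 100%.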 As to conditions: S. cerevisiae RPL19A-GFP strain, 3 h, at 10 µM, active compounds read low. (In flow cytometry, cells or beads pass a laser one at a time.)
As for `COC1=C/C(=C/c2c(N)n3cc(C)sc3nc2=O)C=CC1=O`, the GFP response relative to DMSO was 103% (inactive).

For `CS(=O)(=O)c1nc(-c2ccc(F)cc2)cc(C(F)(F)F)n1`, the GFP response relative to DMSO is 97.8% (inactive).

As to `CN(C)CCCNc1cc(O)c2ncccc2c1`, the GFP response relative to DMSO was 103% (inactive).

Consider `COc1ccc(NC(=O)ON=C2c3ccccc3-c3ccccc32)cc1`, for which the GFP response relative to DMSO is 107% (inactive).

On to `O=C(Nc1cccc2ccccc12)ON=C1CCCCC1`, for which the GFP response relative to DMSO is 101% (inactive).

Take `Cc1cc(C)c2ccc(C(=O)O)nc2c1O`: the GFP response relative to DMSO was 98.5% (inactive).

Regarding `COc1cccc2c(=O)c(C(=O)O)c[nH]c12`, the GFP response relative to DMSO is 98.3% (inactive).

Turning to `CC(C)Nc1ncnc2ccc(Br)cc12`, the GFP response relative to DMSO is 97.8% (inactive).

In the case of `O=C(Nc1nc(-c2ccccn2)cs1)c1ccccc1-n1cnnn1`, the GFP response relative to DMSO is 98.8% (inactive).

For the molecule `Cc1ccc(C(=O)/C=C/Nc2cccc(O)c2)cc1`, the GFP response relative to DMSO was 101% (inactive).

Take `Cc1ccc(NN2C(=O)C=C(c3ccccc3)C2=O)cc1`: the GFP response relative to DMSO was 61.2% (active).

In the case of `Cc1ccc2c(Cl)cc(Cl)c(O)c2n1`, the GFP response relative to DMSO is 82.6% (inactive).

In the case of `CC1=NNC(=O)/C1=C\c1cn(-c2ccccc2)nc1-c1ccc(F)cc1`, the GFP response relative to DMSO is 89.7% (inactive).

On to `COCCNc1nc(N)c([N+](=O)[O-])c(Nc2ccc(F)cc2)n1`, for which the GFP response relative to DMSO was 100% (inactive).

With `Cc1ccc2c(C)ccc(O)c2n1`, the GFP response relative to DMSO is 103% (inactive).

Consider `COc1cc(OC)cc(C(=O)Nc2ccc(-c3nc4ccccc4o3)cc2)c1`, for which the GFP response relative to DMSO is 103% (inactive).

As to `C/C(=C\C(=O)c1ccc(C)cc1)Nc1cccc(O)c1`, the GFP response relative to DMSO is 99.3% (inactive).

For the molecule `Oc1c(Cl)cc(Cl)c2cccnc12`, the GFP response relative to DMSO was 81.6% (inactive).

For `COc1ccccc1Nc1nc(NCCCN(C)C)nc(N)c1[N+](=O)[O-]`, the GFP response relative to DMSO was 99.1% (inactive).

In the case of `COC(=O)c1cc(=O)c2cccc(OC)c2[nH]1`, the GFP response relative to DMSO is 101% (inactive).

On to `Nc1cccc2c1C(=O)c1ccc(Cl)cc1C2=O`, for which the GFP response relative to DMSO was 102% (inactive).

For `Cc1ccc(-c2cc(C(F)F)nc(S(C)(=O)=O)n2)cc1`, the GFP response relative to DMSO is 96.2% (inactive).

For `CC1=CN2C(=N)/C(=C/c3ccc(C)o3)C(=O)N=C2S1`, the GFP response relative to DMSO is 101% (inactive).

With `OCc1ccc(O)c2ncccc12`, the GFP response relative to DMSO was 101% (inactive).

`N#Cc1c(N)nc(N)nc1Nc1ccc(Br)cc1`: the GFP response relative to DMSO was 99.6% (inactive).

In the case of `CCC(=O)Nn1cnc2c(c1=O)C1(CCCCC1)Cc1ccccc1-2`, the GFP response relative to DMSO is 103% (inactive).

With `Cn1c(NCCO)nc2c(c1=O)C1(CCCCC1)Cc1ccccc1-2`, the GFP response relative to DMSO was 103% (inactive).

As to `CSc1ccccc1OCc1cc(C(=O)N2CCN(C)C(c3ccccc3)C2)no1` (centres undefined), the GFP response relative to DMSO is 101% (inactive).

With `Cc1ccc2nc(-c3ccc(NC(=O)c4cccnc4)cc3)oc2c1`, the GFP response relative to DMSO was 97.2% (inactive).

For `OCCNc1ncnc2ccc(Br)cc12`, the GFP response relative to DMSO was 99.8% (inactive).

For the molecule `C/C(=N\NC(=O)c1cccc2ccccc12)c1cccnc1`, the GFP response relative to DMSO was 98.3% (inactive).

For the molecule `O=C(O)CCCCCNc1ncnc2ccc(Br)cc12`, the GFP response relative to DMSO was 99.8% (inactive).

On to `O=C(N/N=C/c1ccccc1)c1cccc2ccccc12`, for which the GFP response relative to DMSO is 98.3% (inactive).

Turning to `Nc1c(O)ccc2c1C(=O)c1ccccc1C2=O`, the GFP response relative to DMSO is 102% (inactive).

On to `Nn1cnc2c(c1=O)C1(CCCCC1)Cc1ccccc1-2`, for which the GFP response relative to DMSO is 101% (inactive).

Regarding `C/C(=C\C(=O)c1ccc(Cl)cc1)Nc1ccc(Br)cc1`, the GFP response relative to DMSO is 100% (inactive).

Take `COc1ccccc1OCc1cc(C(=O)N2CCN(C)C(c3ccccc3)C2)no1` (centres undefined): the GFP response relative to DMSO was 101% (inactive).

As for `CN1CCN(C(=O)c2cc(COc3ccc(F)cc3Cl)on2)CC1c1ccccc1` (centres undefined), the GFP response relative to DMSO is 100% (inactive).

Consider `C=CCNc1ncnc2ccccc12`, for which the GFP response relative to DMSO was 103% (inactive).
